The record followed here is PubChem BioAssay (NCI).

Values joined by “and” are separate entries in the source; they are usually repeats but may differ in a detail not shown here. Equal entries are not always repeated. Compounds without any hit were thinned out: in the full panel of roughly 83,000, 20% have a hit.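 In brief: 96-well plates, 48 h treatment, single concentration, percent growth endpoint.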 A number with no mark means an inactive call. Active and inactive are the calls of the source.

The first assay has as its system ACHN renal. In words: NCI-60 one-dose screen, 48 h (100 = growth as untreated, 0 = no growth, -100 = all killed). The settings on record: 10 µM. As to the method: Growth inhibition of the ACHN human tumor cell line is measured as a screen for anti-cancer activity. Cells are grown in 96 well plates and exposed to the test compound for 48 hours. Compounds are tested at a single concentration, which is 10^-5 M for most compounds. The reported endpoint is percent growth (GI% or GIPRCNT), where numbers from 0 - 100% represent growth inhibition, and numbers from -100% - 0 represent cell death. For example, a value of 40 represents 60% growth inhibition. A value of 0 means no net growth occurred over the course of the experiment. A value of -40 indicates 40% of cells at the beginning of the experiment died by the end of the experiment. A value of -100 means all cells are dead at the end of the experiment.
NCI-60 Human Tumor Cell Lines Screen was performed using the standard one-dose NCI protocol, which is described in more detail at https://dtp.cancer.gov/discovery_development/nci-60/default.htm.
Compounds with GIPRCNT values below 10 were considered active. Activity score was based on GIPRCNT using the following formula: […]
Score is 0 for GIPRCNT values of 100 or above, 50 for GIPRCNT values of 0, and 100 for GIPRCNT values of -100.
As for `O=C(Nc1cccc(Br)c1)Oc1cccc2cccnc12`, the growth was 103%.
As to `COc1ccc(-c2cscc2N)cc1`, the growth is 54.7%.
Still for that read-out and setting: the value for `O=C(Nc1c(Cl)cccc1Cl)Oc1cccc2cccnc12` was 38.8%; that for `O=C(O)c1c(Cl)c(Cl)c(Cl)c(Cl)c1-c1c2cc(I)c(=O)c(I)c-2oc2c(I)c(O)c(I)cc12` was 100% and 98.7% and 89.6%.

Still in this assay, the particulars now being: 10 µM unless noted.
Turning to `CCCCCCCCCCCCCCCCCCOP(=O)([O-])OC1CC[N+](C)(C)CC1`, the growth was 28.6% and 23.9%.
The same measure, in the same setting: the value for `CCN(CC)CC(C)(C)C(=O)/C=C/c1ccc(Cl)c(Cl)c1` was -42.8% (active); that for `Oc1ccc(/C=N/NC(=S)Nc2ccccc2)nc1` was 12.3%; that for `CC(=O)C(=Cc1ccc(C=C(C(C)=O)C(C)=O)cc1)C(C)=O` was -33.5% (active).
With `CN=C(N)N/N=C(\C)c1ccc2c(c1)Cc1cc(/C(C)=N/NC(N)=NC)ccc1-2`, the growth was -49.9% (active).
Take `CCCCCCCCCCCCCCNCc1ccccc1`: the growth is 90.9%.
For the compound `O=C1NC(=O)/C(=C/C=C/c2ccccc2)S1`, the growth is 9.79% (active).
For the compound `O=C(Nc1cccc(Br)c1)Oc1ccc(Cl)c2cccnc12`, the growth is 10.1% [100 µM].
`CCOc1ccc(-c2nc3ccc(-c4nc5ccc(N6CCN(C)CC6)cc5[nH]4)cc3[nH]2)cc1`: the growth is -33.8% (active).
Regarding `Cc1cc(N)c2ccccc2[n+]1CCCCCCCCCC[n+]1c(C)cc(N)c2ccccc21`, the growth was 42.8%.
In the case of `Cn1c2c(c3ccccc31)CCN1C[C@@H]3CCCC[C@H]3C[C@@H]21`, the growth is 30.4%.
Turning to `COc1ccc(N=N/N=c2\sc3cc(OC)ccc3n2C)cc1`, the growth was 97.4%.
With `O=C(Nc1ccccc1)c1cc(Cl)ccc1O`, the growth was 57.3%.
Consider `O=Nc1ccccc1N=O`, for which the growth is 84.5%.
In the case of `CCCCCCCCCCCCCCCCN(CC)CC`, the growth is -57.4% (active).
As for `CC1SC(=S)N(c2ccc(Cl)cc2)C1=O` (stereo not given), the growth was 86.8% and 73.4%.
Same read-out and setting: the value for `Cc1cc2nc(CS)[nH]c2cc1C` was 92%; that for `CCC(CC)COC(=O)c1ccc(O)c(O)c1` was 72.5%; that for `CC(=O)ON=C1C=CC(=C(C#N)c2ccccc2)C=C1` was 14%.
Take `CC1OC(OC2C(OC3CCC4(C)C(CCC5(C)C4CC=C4C6CC(C)(C)CCC6(CO)C(O)CC45C)C3(C)C)OC(C(=O)O)C(OC3OC(COC4OC(CO)C(O)C(O)C4O)C(O)C(O)C3O)C2O)C(O)C(O)C1O` (stereo not given): the growth is -100% (active).
For the compound `COc1cc(NS(C)(=O)=O)ccc1Nc1c2ccccc2nc2ccccc12`, the growth was 2.39% [2.5 µM] (active).
On the same count and under the same terms, the value for `C=C(Cl)C(=NC(C)(C)C)Nc1ccccc1C` was 91%.
For the compound `c1ccc2c(c1)Nc1cc3ccccc3cc1N2`, the growth is 27%.
Turning to `Cc1ccc2nc(-[n+]3cc4ccccc4cc3C)ccc2c1`, the growth was 103%.
The same measure, in the same setting: the value for `O=C1C=CC(=O)N1C1c2ccccc2-c2ccccc21` was 57.8%.
Take `C1=C(c2ccccc2)C(c2ccc(OCCN3CCCCC3)cc2)Oc2ccccc21` (stereo not given): the growth is 71.5%.
On to `CCC(=O)Sc1ccccc1C(=O)Nc1ccc(Cl)cc1`, for which the growth is 73.2%.
Consider `N[C@H](C(=O)O)[C@@H]1CC(Cl)=NO1`, for which the growth is 21.5% [20 µM].
In the case of `CN(C)C(=O)SC1=C(c2c(Cl)cccc2Cl)C(=O)c2ccccc21`, the growth was -43.2% (active).
On to `O=C(/C=C/C=C/c1ccccc1)c1ccco1`, for which the growth was 107%.
Same read-out and setting: the value for `O=C(Nc1ccc(F)cc1)ON=C1CCCCC1` was 97.9% [100 µM]; that for `Cc1c2ccccc2c(C)c2c1ccc1ccccc12` was 97.2%.

Still in this assay, the particulars now being: 100 µM.
In the case of `O=C(Nc1cccc(Br)c1)Oc1cccc2cccnc12`, the growth was 15.4%.
In the case of `COc1ccc(-c2cscc2N)cc1`, the growth was 40.7%.
`O=C(Nc1c(Cl)cccc1Cl)Oc1cccc2cccnc12`: the growth is 12.1%.
`O=C(O)c1c(Cl)c(Cl)c(Cl)c(Cl)c1-c1c2cc(I)c(=O)c(I)c-2oc2c(I)c(O)c(I)cc12`: the growth is -80.7% (active).
